Results as given in paper PMC7862700, “An all-to-all approach to the identification of sequence-specific readers for epigenetic DNA modifications on cytosine”.

Tests used:
Assay in all cases: DAPPL (digital affinity profiling via proximity ligation, sequencing); 10 mM Tris-HCl pH 7.5, 50 mM NaCl, 1 mM DTT, 4% glycerol, room temperature, 30 min; GST-TFs on glutathione beads, 16-mer random dsDNA library, 0.1% formaldehyde crosslink after washing; high values mean tight binding
FEV = biological target: T1, FEV (Homo sapiens, UniProt Q99581 1-238); conditions: protein: recombinant; tags: N-terminal GST; dsDNA, one strand shown
T1 sequence: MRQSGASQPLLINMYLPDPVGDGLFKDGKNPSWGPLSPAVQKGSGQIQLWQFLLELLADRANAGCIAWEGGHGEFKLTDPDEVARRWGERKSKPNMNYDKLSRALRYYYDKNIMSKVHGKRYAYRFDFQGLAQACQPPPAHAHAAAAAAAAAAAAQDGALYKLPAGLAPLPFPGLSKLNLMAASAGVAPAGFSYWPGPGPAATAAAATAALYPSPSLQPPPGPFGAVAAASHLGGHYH
Procedure, shortened: (§1)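 Human transcription factors fused to GST were expressed in yeast, captured on glutathione beads, given DNA barcodes and pooled with a GST-only negative control. Pools were incubated with 200 nmole of a 16-mer random double-stranded DNA library in Tris/NaCl/DTT/glycerol buffer at room temperature for 30 min. They were then washed, crosslinked with 0.1% formaldehyde, proximity-ligated (BsaI/T4 ligase, 1 h, 37 °C), PCR-amplified and sequenced on an Illumina NextSeq500. Binding signal is each 6-mer's read frequency for a factor divided by its frequency for the GST control.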

ETV5 = ETV5 (Homo sapiens, UniProt P41161 1-510); conditions: protein: recombinant; tags: N-terminal GST; dsDNA, one strand shown
Procedure, shortened: as §1

HSF1 = HSF1 (Homo sapiens, UniProt Q00613 1-529); conditions: protein: recombinant; tags: N-terminal GST; chain copies: 3; dsDNA, one strand shown
Procedure, shortened: as §1

SPIC = biological target: T2, SPIC (Homo sapiens, UniProt Q8N5J4 1-248); conditions: protein: recombinant; tags: N-terminal GST; dsDNA, one strand shown
T2 sequence: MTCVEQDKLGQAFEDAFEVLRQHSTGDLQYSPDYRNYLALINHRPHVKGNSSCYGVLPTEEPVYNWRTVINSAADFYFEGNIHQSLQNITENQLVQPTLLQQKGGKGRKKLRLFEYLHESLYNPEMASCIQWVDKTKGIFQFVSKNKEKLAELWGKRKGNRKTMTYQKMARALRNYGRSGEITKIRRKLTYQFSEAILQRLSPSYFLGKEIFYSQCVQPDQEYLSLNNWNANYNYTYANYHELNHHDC
Procedure, shortened: as §1

ELF4 = ELF4 (Homo sapiens, UniProt Q99607 1-663); conditions: protein: recombinant; tags: N-terminal GST; dsDNA, one strand shown
Procedure, shortened: as §1

ELK4 = biological target: T3, ELK4 (Homo sapiens, UniProt P28324-2 1-405); conditions: protein: recombinant; tags: N-terminal GST; dsDNA, one strand shown
T3 sequence: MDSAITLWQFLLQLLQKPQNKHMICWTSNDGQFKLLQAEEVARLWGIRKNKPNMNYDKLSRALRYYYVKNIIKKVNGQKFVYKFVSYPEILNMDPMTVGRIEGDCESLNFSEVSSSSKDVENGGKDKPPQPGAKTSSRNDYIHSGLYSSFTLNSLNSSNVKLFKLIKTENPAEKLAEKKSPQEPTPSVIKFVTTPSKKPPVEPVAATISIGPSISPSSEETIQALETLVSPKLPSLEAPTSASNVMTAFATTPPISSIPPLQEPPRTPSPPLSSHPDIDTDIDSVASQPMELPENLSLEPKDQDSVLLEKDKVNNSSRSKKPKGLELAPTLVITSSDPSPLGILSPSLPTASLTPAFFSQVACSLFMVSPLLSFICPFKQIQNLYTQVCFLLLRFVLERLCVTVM
Procedure, shortened: as §1

ETV2 = biological target: T4, ETV2 (Homo sapiens, UniProt O00321 1-342); conditions: protein: recombinant; tags: N-terminal GST; dsDNA, one strand shown
T4 sequence: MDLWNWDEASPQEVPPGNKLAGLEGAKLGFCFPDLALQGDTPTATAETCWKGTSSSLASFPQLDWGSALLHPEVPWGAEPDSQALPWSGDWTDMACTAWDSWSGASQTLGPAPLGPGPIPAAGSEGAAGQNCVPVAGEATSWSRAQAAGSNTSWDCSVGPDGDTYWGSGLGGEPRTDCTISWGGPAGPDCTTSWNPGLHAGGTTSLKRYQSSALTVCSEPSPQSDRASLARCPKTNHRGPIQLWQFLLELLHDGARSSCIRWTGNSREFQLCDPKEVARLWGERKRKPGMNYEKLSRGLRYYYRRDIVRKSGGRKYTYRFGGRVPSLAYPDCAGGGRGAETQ
Procedure, shortened: as §1

ELF3 = biological target: T5, ELF3 (Homo sapiens, UniProt P78545 1-371); conditions: protein: recombinant; tags: N-terminal GST; dsDNA, one strand shown
T5 sequence: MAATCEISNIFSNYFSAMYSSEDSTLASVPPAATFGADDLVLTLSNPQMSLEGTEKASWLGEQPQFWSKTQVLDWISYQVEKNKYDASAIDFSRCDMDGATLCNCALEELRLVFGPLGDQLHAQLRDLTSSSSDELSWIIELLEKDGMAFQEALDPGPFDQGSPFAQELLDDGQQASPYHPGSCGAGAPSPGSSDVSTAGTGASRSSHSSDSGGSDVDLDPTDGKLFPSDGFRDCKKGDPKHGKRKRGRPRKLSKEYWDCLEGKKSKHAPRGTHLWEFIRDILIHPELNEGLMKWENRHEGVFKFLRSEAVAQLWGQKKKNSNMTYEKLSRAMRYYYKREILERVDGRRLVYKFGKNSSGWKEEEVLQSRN
Procedure, shortened: as §1

CRX = CRX (Homo sapiens, UniProt O43186 1-299); conditions: protein: recombinant; tags: N-terminal GST; dsDNA, one strand shown
Procedure, shortened: as §1

Chain of ETV5 (P41161 whole entry): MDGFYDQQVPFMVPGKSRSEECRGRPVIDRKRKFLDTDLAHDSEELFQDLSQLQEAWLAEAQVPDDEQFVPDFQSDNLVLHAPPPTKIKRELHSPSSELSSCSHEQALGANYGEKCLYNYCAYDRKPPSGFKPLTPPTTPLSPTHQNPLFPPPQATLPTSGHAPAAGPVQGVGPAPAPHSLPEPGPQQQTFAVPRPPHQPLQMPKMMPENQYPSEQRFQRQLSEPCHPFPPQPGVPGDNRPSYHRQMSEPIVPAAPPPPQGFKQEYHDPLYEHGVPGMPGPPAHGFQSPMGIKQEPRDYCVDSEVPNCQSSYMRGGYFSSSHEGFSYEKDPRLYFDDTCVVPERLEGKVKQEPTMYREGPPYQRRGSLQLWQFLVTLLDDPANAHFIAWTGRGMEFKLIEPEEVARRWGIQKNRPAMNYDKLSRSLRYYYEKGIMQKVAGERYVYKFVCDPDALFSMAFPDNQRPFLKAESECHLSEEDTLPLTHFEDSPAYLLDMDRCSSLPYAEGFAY
Chain of CRX (O43186 whole entry): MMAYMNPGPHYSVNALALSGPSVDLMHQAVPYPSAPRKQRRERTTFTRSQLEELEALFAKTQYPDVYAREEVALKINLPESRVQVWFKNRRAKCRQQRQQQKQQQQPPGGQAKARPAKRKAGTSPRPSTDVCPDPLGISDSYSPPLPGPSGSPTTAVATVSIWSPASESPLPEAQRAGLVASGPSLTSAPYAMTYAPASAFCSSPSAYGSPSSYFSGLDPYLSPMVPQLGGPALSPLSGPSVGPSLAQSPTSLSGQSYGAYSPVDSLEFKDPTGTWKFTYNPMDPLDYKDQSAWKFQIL
Chain of ELF4 (Q99607 whole entry): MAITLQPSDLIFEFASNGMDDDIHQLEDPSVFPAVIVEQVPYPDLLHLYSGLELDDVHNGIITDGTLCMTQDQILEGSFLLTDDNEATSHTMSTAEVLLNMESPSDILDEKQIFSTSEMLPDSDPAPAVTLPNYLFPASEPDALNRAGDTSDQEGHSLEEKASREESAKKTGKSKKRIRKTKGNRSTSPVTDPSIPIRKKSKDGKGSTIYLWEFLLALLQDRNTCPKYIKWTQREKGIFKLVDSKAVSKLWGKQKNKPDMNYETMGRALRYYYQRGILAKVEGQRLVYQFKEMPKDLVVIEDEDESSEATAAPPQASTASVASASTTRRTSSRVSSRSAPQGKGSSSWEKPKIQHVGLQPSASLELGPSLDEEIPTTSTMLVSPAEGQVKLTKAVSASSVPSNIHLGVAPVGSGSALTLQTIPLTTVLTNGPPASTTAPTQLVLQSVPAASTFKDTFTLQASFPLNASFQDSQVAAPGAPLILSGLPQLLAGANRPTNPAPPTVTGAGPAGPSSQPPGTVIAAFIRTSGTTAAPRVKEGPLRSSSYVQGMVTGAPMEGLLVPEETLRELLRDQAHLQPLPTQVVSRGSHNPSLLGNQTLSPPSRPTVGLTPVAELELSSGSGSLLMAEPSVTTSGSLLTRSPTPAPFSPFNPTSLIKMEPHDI
Chain of HSF1 (Q00613 whole entry): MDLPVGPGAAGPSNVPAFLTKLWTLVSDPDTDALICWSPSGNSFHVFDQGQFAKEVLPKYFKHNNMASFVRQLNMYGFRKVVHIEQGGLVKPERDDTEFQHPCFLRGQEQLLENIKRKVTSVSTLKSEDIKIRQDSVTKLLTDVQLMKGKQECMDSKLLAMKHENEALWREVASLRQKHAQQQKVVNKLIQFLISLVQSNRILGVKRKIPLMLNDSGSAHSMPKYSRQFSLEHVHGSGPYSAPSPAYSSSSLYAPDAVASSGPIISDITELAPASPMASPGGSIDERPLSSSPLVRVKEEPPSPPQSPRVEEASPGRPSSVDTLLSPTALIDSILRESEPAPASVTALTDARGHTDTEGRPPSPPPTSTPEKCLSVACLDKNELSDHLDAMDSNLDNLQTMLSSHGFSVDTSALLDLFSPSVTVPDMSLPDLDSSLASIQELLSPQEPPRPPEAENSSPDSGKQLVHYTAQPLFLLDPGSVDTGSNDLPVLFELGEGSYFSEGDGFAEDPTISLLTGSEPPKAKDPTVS

Q: How did the binding signal (FEV) turn out when ATCCTC was run?
A: 1.48 fold enrichment (6-mer frequency, TF over GST control)

Q: What about the binding signal (ETV5) of the same sequence?
A: 1.46 fold enrichment (6-mer frequency, TF over GST control)

Q: And the binding signal (HSF1)?
A: 1.67 fold enrichment (6-mer frequency, TF over GST control)

Q: What about the binding signal (SPIC) of the same sequence?
A: 1.31 fold enrichment (6-mer frequency, TF over GST control)

Q: And the binding signal (ELF4)?
A: 1.47 fold enrichment (6-mer frequency, TF over GST control)

Q: What about the binding signal (ELK4) of the same sequence?
A: 1.39 fold enrichment (6-mer frequency, TF over GST control)

Q: And the binding signal (ETV2)?
A: 1.68 fold enrichment (6-mer frequency, TF over GST control)

Q: What about the binding signal (ELF3) of the same sequence?
A: 1.42 fold enrichment (6-mer frequency, TF over GST control)

Q: And the binding signal (CRX)?
A: 2.46 fold enrichment (6-mer frequency, TF over GST control)
